# Biological target: T1, Aspartate--tRNA(Asp/Asn) ligase (Mycobacterium tuberculosis (strain ATCC 25618 / H37Rv)) (UniProt P9WFW3)
# T1 sequence (whole entry): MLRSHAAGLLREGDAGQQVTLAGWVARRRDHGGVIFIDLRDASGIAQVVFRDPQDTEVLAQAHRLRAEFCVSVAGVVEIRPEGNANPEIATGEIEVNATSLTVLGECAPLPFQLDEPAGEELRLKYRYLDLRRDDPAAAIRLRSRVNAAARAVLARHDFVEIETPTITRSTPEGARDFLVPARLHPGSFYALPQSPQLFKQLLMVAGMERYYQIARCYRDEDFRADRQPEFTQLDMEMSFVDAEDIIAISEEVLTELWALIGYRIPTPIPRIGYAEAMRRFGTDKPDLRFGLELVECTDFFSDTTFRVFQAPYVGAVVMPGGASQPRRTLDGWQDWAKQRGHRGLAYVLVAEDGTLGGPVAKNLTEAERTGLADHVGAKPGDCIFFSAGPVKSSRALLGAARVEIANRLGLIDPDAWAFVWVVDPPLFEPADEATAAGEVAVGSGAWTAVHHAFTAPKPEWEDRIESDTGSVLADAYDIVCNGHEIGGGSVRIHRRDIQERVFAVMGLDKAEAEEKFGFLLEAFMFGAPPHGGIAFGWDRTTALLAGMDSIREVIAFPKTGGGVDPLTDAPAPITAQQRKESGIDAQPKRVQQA
# Assay: Assay for Asp RNA synthetase-1 from Mycobacterium tuberculosis
# Format: functional
# Set-up: scale not given: in the data most compounds retested in dose-response had high values
# Conditions: 30 µM
row,Structure (SMILES),Percent Effect [%]
1,Cc1ccoc1-c1nnc(CNCC2CCCN2c2cccnn2)o1 (stereo not given),-2.62
2,O=C(CO)N1CCc2onc(Cn3cccn3)c2C1,-1.21
3,CC(C)Cc1noc(CN2CCOCC2)n1,-2.59
4,Cc1cccc(C(=O)NC(CN2CCCC2=O)c2ccccc2)n1 (stereo not given),-1.37
5,Cc1nc(CN2CCC(N(C)Cc3noc(C4CC4)n3)C2)oc1C (stereo not given),1.48
6,COc1ccccc1CC(=O)N1CCCC(n2nc(C)cc2C)C1 (stereo not given),-1.4
7,CCc1cc(C(=O)N2CCC(Nc3ccc(C)nn3)CC2)sc1C,-2.1
8,COCCNC(=O)CCc1c(C)nn(-c2nc(C)c(C)c(=O)[nH]2)c1C,-1.79
9,O=C(c1n[nH]c2ccccc12)N1CCCC1c1noc(C2CC2)n1 (stereo not given),-5.34
10,Cc1csc(CN2CC[C@H]3C[C@H](c4nnc(C)[nH]4)O[C@@H]3C2)n1,1.94
11,CCOc1ccccc1C(=O)N1CCCC1c1ncc2c(n1)CCNC2 (stereo not given),-3.07
12,CC(C)c1nc2n(n1)CC(NCc1nc(-c3cccnc3)no1)CC2 (stereo not given),-2.88
13,C[C@]1(O)CCN(Cc2cncs2)C[C@@H]1Oc1cccc(F)c1,-1.46
14,CC1CCN(C(=O)c2cccc3ncccc23)CC1,-1.51
15,CSc1ccccc1C(C(=O)O)N1CCN(Cc2ccccn2)CC1 (stereo not given),-1.38
16,COCC(=O)N1CCCC2(CCN(c3ccsc3)C2=O)C1 (stereo not given),-1.49
17,CC(C)c1nn(C)c(N2CCOCC2)c1CNCC(=O)N(C)C,-4.92
18,COc1ccccc1N1CCC(CNCc2cccc(C#N)c2)C1 (stereo not given),13.3
19,COCCN1CCCN(C(=O)NC(C)Cn2ccnc2)CC1 (stereo not given),-1.32
20,COc1ccc(COCC(O)CNC(=O)c2cnc(C)cn2)cc1 (stereo not given),0.509

row,Structure (SMILES),Percent Effect [%]
1,N#Cc1ccc(N2CCCN(C(=O)CC3CCCO3)CC2)cc1 (stereo not given),4.84
2,Cc1nc(C)n(C2CCCN(C(=O)c3ccccc3C)C2)n1 (stereo not given),0.173
3,Cc1cccc(CNCc2c(C)nn(C)c2N2CCOCC2)n1,3.77
4,O=C(NCC1CC1)Nc1cnc2cc(Cl)ccc2c1O,-0.223
5,Cc1nc2n(n1)CC(Nc1cc(C(F)(F)F)nc3ncnn13)CC2 (stereo not given),-5.49
6,O=C(Cc1cccc(F)c1)NCCNCc1ccco1,0.577
7,CC(C)c1nc(C2CCCN2CC(=O)Nc2ccc(Cl)cn2)no1 (stereo not given),-6.33
8,Cc1csc(N2CCCN(C(=O)c3c(C)oc(C)c3C)CC2)n1,-1.31
9,Cn1nc2c(cc1=O)CN(Cc1coc(-c3cccs3)n1)CC2,39.2
10,CC(C)NC(=O)N1CCC2(CC(C(=O)NCc3cccnc3)=NO2)C1 (stereo not given),2.53
11,CSCC(=O)N1CCC2(CC1)c1ccccc1CC2O (stereo not given),0.357
12,Cc1c(C)n(Cc2ccncc2)c2nc3c(c(N)c12)CCCCC3,4.67
13,Nc1nccc(N2CCCC(CO)(CCOc3ccccc3)C2)n1 (stereo not given),9.3
14,CNC(=O)CSc1nc2c(cnn2Cc2ccc(F)cc2)c(=O)[nH]1,-1.18
15,CO[C@H]1CCN(S(=O)(=O)c2cn(C)cn2)[C@H]1Cc1cnn(C)c1,7.16
16,Cc1ccc(N2CCCN(C(=O)CC3CCCO3)CC2)nn1 (stereo not given),10.1
17,N#Cc1ccccc1OCCN1CCCCC1Cn1cncn1 (stereo not given),3.26
18,c1cnc(NCc2cncc3c2CCN(Cc2cccs2)C3)nc1,3.81
19,Cc1cc(C)cc(-c2ccc(CC3(C(=O)O)CCOCC3)cc2)c1,4.9
20,CNC(=O)c1cc(S(=O)(=O)C(C)C)cs1,-3.82
